Cytotoxicity data for 27 molecules are collected here from PubChem BioAssay AID431 (Sanford-Burnham Center for Chemical Genomics, 2006).

In all, about 63,000 compounds went through this assay and about 1,100 (1.7%) were called active. This is one part of a sample in which actives are shown more often than they occur.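 The calls were made as follows: active = compounds whose percent cytotoxicity in the single-dose primary screen, scaled between solvent and toxic-drug controls, exceeds 50; inactive = the rest.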 Entries with a potency or affinity are not part of this list.

This assay in a line: cytotoxicity in KRAS-transformed pancreatic duct cells, primary screen, cell-based, fluorescence, HTS (AID 431).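 Also: 0% = DMSO solvent wells and 100% = doxorubicin-treated wells.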 Particulars: HPDE-C7K KRASV12 cells, Alamar Blue viability, 48 h; at 10 µM; active compounds read high. In general terms: The colour change of resazurin is a common sign of viable cells or microbes.
Consider `CCOc1cc(N2CCOCC2)c(OCC)cc1NC(=O)Cc1ccc(OC)c(OC)c1`, for which the cytotoxicity is -1.4% (inactive).
As for `CC1CCN(C(=O)CSc2nc(N)cc(N)n2)CC1`, the cytotoxicity is -11.1% (inactive).
With `CC(C)CNC(=O)c1c(N)n(/N=C/c2cccnc2)c2nc3ccccc3nc12`, the cytotoxicity was 1.6% (inactive).
As for `CCOC(=O)c1[nH]c(C)c(C(=O)Nc2ccccc2C)c1C`, the figure is 45.7% (inactive); as for `Cc1cc(C(=O)CSc2nc3ccccc3n2CCC#N)c(C)n1Cc1cccs1`, -13.5% (inactive); as for `O=C(NCCCN1CCOCC1)c1ccc(CS(=O)(=O)c2cccc(C(F)(F)F)c2)o1`, -4.8% (inactive).
With `CCCCN(CCCC)S(=O)(=O)c1ccc(C(=O)Nc2nnc(COC)o2)cc1`, the cytotoxicity is 66.7% (active).
As for `CC[C@]1(O)CC2CN(CCc3c([nH]c4ccccc34)[C@@](C(=O)OC)(c3cc4c(cc3OC)N(C=O)[C@H]3[C@@](O)(C(=O)OC)[C@H](OC(C)=O)[C@]5(CC)C=CCN6CC[C@]43[C@@H]65)C2)C1` (some centres not stated), the figure is 72.5% (active); as for `COc1cc(NC(=O)NCc2ccncc2)cc(OC)c1OC`, -5.3% (inactive).
Consider `COC(=O)c1[nH]c2ccccc2c1NC(=O)CN1CCN(c2cccc(Cl)c2)CC1`, for which the cytotoxicity is 7.8% (inactive).
Under `COc1ccc(-c2nnc(NC(=O)c3ccc(S(=O)(=O)N4CCCc5ccccc54)cc3)o2)cc1` stands 49.3% (inactive); under `O=C(O)CSc1nnc(-c2ccccc2)o1`, 19.6% (inactive).
With `CC(C)c1ccc(NC(=O)NC2CCCCC2)cc1`, the cytotoxicity is 52.6% (active).
Take `CC1CN(S(=O)(=O)c2ccc(C(=O)Nc3nnc(-c4ccc5c(c4)CCCC5)o3)cc2)CC(C)O1` (configuration not stated): the cytotoxicity is 33.7% (inactive).
As for `O=C(NCCCN1CCCCCC1)c1ccc(CS(=O)(=O)Cc2ccccc2F)o1`, the figure is -3% (inactive); as for `COc1ccc(NC(=O)CC2C(=O)N(c3ccc(OC)cc3)C(=O)N2CCN2CCN(C)CC2)cc1` (configuration not stated), -7.8% (inactive); as for `C=CCN(CC=C)S(=O)(=O)c1ccc2nc(NC(=O)C(C)C)sc2c1`, 69.9% (active).
`Cc1noc(C)c1S(=O)(=O)Nc1ccc(C(=O)N2CCN(c3ccc(Cl)cc3)CC2)cc1`: the cytotoxicity is -5.4% (inactive).
Under `CC1(C)CC(=O)C(C=NCC2CCCO2)=C(O)C1` (configuration not stated) stands -19.7% (inactive); under `CCCCSc1nnc(C)c(=O)[nH]1`, -3.8% (inactive).
Under `CCOC(=O)c1ccc(NC(=O)C2CCN(S(=O)(=O)c3ccccc3)CC2)cc1` stands 6.6% (inactive); under `COc1cc(Nc2cc(C)nc3nc(C)nn23)cc(OC)c1OC`, -6% (inactive); under `COc1cccc(C2=NOC(C(=O)NC(C)C)C2)c1` (configuration not stated), -9.8% (inactive).
Under `COC(=O)C1=C(C)N=C2SCCC(=O)N2C1c1cccs1` (configuration not stated) stands 12.3% (inactive).
Take `O=C(Cn1ncc2c1-c1ccccc1OC2)N(Cc1ccco1)C1CCCCC1`: the cytotoxicity is 2.4% (inactive).
As for `CCCc1ccc(Oc2cn[nH]c2-c2ccc(O)c(C)c2O)cc1`, the figure is 119% (active); as for `COC(=O)CSC1=C(C#N)C(c2ccccc2)CC(=O)N1` (configuration not stated), -15.7% (inactive).
